Hits are enriched below; roughly 3% of the tested compounds scored in any of these assays.
SNCA expr inhib: reduces expression of the alpha-synuclein gene. Potency, µM (top dose mostly 57.2 µM), without a hit: top-dose activity change, negative = inhibition, actives largely listed as inhibitors. HEK-293 SNCA-luciferase knock-in, luminescence, 24 h. 140,000 tested, 0.17% active;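 note: potency is the fitted concentration of half-maximal effect; plate controls were DMSO cells for no effect and cell-free wells for full effect; nearly all actives have a fitted effect of over 45% in size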
IP6K1 inhibitor: blocks human inositol hexakisphosphate kinase 1 | Q92551 | activity change, % (series mostly up to about 58 µM) | 140,000 tested, 0.81% active | IP6K1 kinase, ADP-Glo luminescence, 2 h; stronger effect = lower value; in the data active = activity change below about -25%; note: % is set by controls: 0 for no effect and ±100 for the full control effect
Target sequence (Q92551 whole entry, looked up): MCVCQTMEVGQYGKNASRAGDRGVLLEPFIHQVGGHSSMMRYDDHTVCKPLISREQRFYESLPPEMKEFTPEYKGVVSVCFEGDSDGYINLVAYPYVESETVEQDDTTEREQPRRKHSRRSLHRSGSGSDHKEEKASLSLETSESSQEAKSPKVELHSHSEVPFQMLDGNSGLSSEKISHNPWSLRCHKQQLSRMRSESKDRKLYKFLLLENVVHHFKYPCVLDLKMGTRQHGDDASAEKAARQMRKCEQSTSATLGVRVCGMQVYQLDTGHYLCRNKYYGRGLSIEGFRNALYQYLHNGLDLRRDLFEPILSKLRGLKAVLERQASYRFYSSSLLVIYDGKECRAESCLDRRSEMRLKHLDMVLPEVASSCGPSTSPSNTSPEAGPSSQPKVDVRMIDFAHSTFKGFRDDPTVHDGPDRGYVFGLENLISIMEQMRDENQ
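ADP-Glo luminescence measures ADP made by human IP6K1 during a 2 h RT reaction with ATP/IP6 (mix at 1.3 mM/130 uM); top library doses 57.5 and 19.1 uM final.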
KDM5B inh: inhibitors of human KDM5B histone demethylase | Q9UGL1 | KDM5B demethylase, FDH-coupled NADH fluorescence (FDH is formaldehyde dehydrogenase) | Potency, µM (doses to about 57.7 µM), hits mostly inhibitors | 220,000 tested, 2.6% active | AID 1347165; note: potency is the fitted concentration of half-maximal effect; 0% is about no effect; nearly all actives have a fitted effect of over 70% in size
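Measured: NADH fluorescence change, 30 min, RT. System: KDM5BΔAP 200 nM final, H3K4me3 peptide, α-KG, Fe(II), ascorbate, NAD⁺ plus FDH, pH 7.5 HEPES. Compounds: titrated, 10 min pre-incubation with enzyme.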
HEK293 viab: cell viability loss counter-screen. HEK-293-SNCA-luc viability, GF-AFC fluorescence, 24 h. Potency, µM (doses to about 57.1 µM), without a hit: at the highest dose activity change, negative = cytotoxicity, hits mostly cytotoxic. 150,000 tested, 0.12% active. AID 1671193;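 note: potency is the fitted concentration of half-maximal effect; 0% = DMSO-treated cells and -100% = medium-only wells without cells; nearly all actives have a fitted effect of over 30% in size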
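Cytotoxicity counterscreen: after 24 h compound treatment of genome-edited SNCA-luciferase HEK-293 cells, live-cell protease substrate GF-AFC read by fluorescence after 30 min; activity scaled between DMSO (0%) and medium-only (-100%), curves Hill-fitted.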
The depositor's hits bear a star; i = inactive; ? = inconclusive; . = no result given; [ ] = remark or other dose. Unless noted, calls come from the whole dose curve; as a rule, active = well fitted curve in the direction sought with a large enough effect; inconclusive = small, poorly fitted or top-dose-only effect, or another doubt; inactive = no such curve, though single readings can be large; an effect the other way counts as inactive or inconclusive.

SMILES | SNCA expr inhib | IP6K1 inhibitor | KDM5B inh | HEK293 viab
Fc1ccc(-c2noc([C@@H]3Cc4nc[nH]c4CN3Cc3cc4ccccc4o3)n2)cc1Cl | 56% | 12 | 28µM* | 8%
Cc1ccc2nc3c(n2c1)C(c1ccccc1OCCN(C)C)CC(=O)NC3 (stereo not drawn) | -1% | -3 | 32µM* | 0%
O=C(c1cc2ccccc2[nH]1)N1CCCC(n2cc(-c3nc(-c4ccccc4)no3)nn2)C1 (stereo not drawn) | 102% | 4 | 18µM* | 5%
O=C(O)CCn1ncc2cc(OCC3CCN(c4ncc(F)cn4)CC3)ccc21 | ? | -9 | 35µM* | 7%[87.6 µM]
Cc1cc(C)cc(NC(=O)CCC(=O)N2Cc3ccccc3Oc3ncccc32)c1 | -17% | -7 | i | -7%
Cc1nn(-c2ccccc2)c2c1C(C1CC1)N(C1CCN(C(=O)c3ccccc3Cl)C1)C2=O (stereo not drawn) | . | -3 | . | .
O=C(N[C@H]1CO[C@H]2[C@@H]1OC[C@@H]2Nc1nccc(-c2ccc(-c3ccccc3)cc2)n1)c1ccccc1 | -19% | -2 | ? | -23%
COCC1CN(C(=O)c2nccn2C)CC12CCNCC2 (stereo not drawn) | 6% | 26 | 25µM* | 1%
O=C(c1cnc2c(O)cccn2c1=O)N1CCC2(CC1)OCCCC2O (stereo not drawn) | -17% | 33 | 32µM* | ?
COc1cc([N+](=O)[O-])ccc1NC(=O)c1nc2ccccc2n(C)c1=O | 18% | 17 | i | 6%
N#Cc1cccc(-c2cn3c(n2)N(C(=O)c2ccsc2)CCC3)c1 | 85% | 10 | 18µM* | 3%
CC1CCCCN1CCNC(=O)COCc1cc(-c2cccs2)on1 (stereo not drawn) | . | . | i | .
CC(OC(=O)c1ccc(CCNS(C)(=O)=O)cc1)C(=O)N1CCOCC1 (stereo not drawn) | . | . | i | .
CCO[C@H]1CN(C(=O)CCc2ccc(-c3ccc(Cl)cc3)[nH]2)C[C@@H]1O | 37% | -1 | 28µM* | 8%
CCn1c(=O)c2c(cc(C)n2C)n(CC(=O)Nc2c(C)cccc2C)c1=O | ? | 35 | i | 28µM*
Cc1ccc2c(C(=O)NCc3ccc(Cl)nc3)cnn2c1 | 16%[87.6 µM] | -4 | 40µM* | 15%[87.6 µM]
Cc1cccc(S(=O)(=O)Nc2nc3ccccc3nc2Nc2ccc(C)c(F)c2)c1 | . | . | i | .
CN1Cc2ccc(NCc3ccccc3)nc2C(C)(C(=O)NCc2cccs2)C1 (stereo not drawn) | -28%[87.6 µM] | -6 | ? | -17%[87.6 µM]
O=C(NCc1cccs1)c1nc(-c2ccc(F)cc2)c2ccccn12 | 30% | 1 | 28µM* | 3%
O=C(O)c1ccc2c(c1)c(C(C(=O)O)N1CCN(Cc3cccnc3)CC1)cn2Cc1ccccc1 (stereo not drawn) | . | . | i | .
Cc1cccc(C(=O)NC(c2ccc(Cl)cc2)C2CC2)c1 (stereo not drawn) | . | . | i | .
COc1ccccc1-c1nc(N2CCOCC2)cc2c1CN(c1ccccc1)C2=O | 2%[87.6 µM] | 5 | 35µM* | -4%[87.6 µM]
CC(C)Oc1ccc2c(NC(=O)C3CCOC3)nn(Cc3ccccc3)c2c1 (stereo not drawn) | -22% | 5 | i | 3%
CCOc1ccc(C(=O)N2CCC3(CC2)N=C(c2ccc(Cl)cc2)NO3)cc1 | -26% | 1 | 28µM* | -10%
CC(=O)N1CCN(C(=O)CCc2ncc(-c3ccccc3)o2)CC1 | . | . | i | .
SMILES | SNCA expr inhib | IP6K1 inhibitor | KDM5B inh | HEK293 viab
O=C(C1CCCCC1)N1CC[C@](O)(c2ccccc2)[C@H](N2CCCC2)C1 | 15% | 22 | 8.9µM* | -27%
Cc1cccc(-n2nnnc2S(C)(=O)=O)c1 | ? | 3 | ? | 22µM*
Cc1cc(S(=O)(=O)Nc2ccc(F)cc2)ccc1OCC(=O)NCc1ccc2c(c1)OCO2 | . | . | i | .
O=C(Cc1c[nH]c2ccccc12)NCC(=O)N1CCCCCNC(=O)CC1c1ccccc1 (stereo not drawn) | 25% | -10 | i | -1%
N#CC(C(=O)/C=C/c1ccccc1)C(=O)Nc1ccccc1Cl (stereo not drawn) | . | . | i | .
O=C1NCc2ccccc2CC12CCCN2Cc1ccc(O)cc1O (stereo not drawn) | -28% | -1 | 89µM* | 1%
Cc1noc(C)c1-c1cc2c(cc(C)n2CCN(C)C)c(Nc2ccn(C)n2)n1 | 26%[87.6 µM] | -3 | i | -27%[87.6 µM]
Cc1ccccc1-c1cnc2[nH]cc(CC(=O)Nc3ccccc3)c2c1 | ? | 8 | 35µM* | ?
COc1cccc(C(CNC(=O)c2ccc(S(=O)(=O)Nc3ccc(C)cc3)cc2)N(C)C)c1 (stereo not drawn) | . | . | i | .
CN1CCN(c2ccc(-c3cn(C)c(=O)n4cc(CNc5ccccc5)nc34)cn2)CC1 | 88%[87.6 µM] | -8 | 28µM* | -1%[87.6 µM]
CC(C)NC(=O)CN(C)C(=O)CCl | . | . | i | .
O=c1[nH]c(=O)n(Cc2ccccc2)c2nccc(-c3ccc4c(c3)OCO4)c12 | . | . | i | .
Cc1noc(C)c1-c1cc2c(cc(C)n2CCN(C)C)c(Nc2ccncn2)n1 | -5%[87.6 µM] | -14 | 32µM* | 4%[87.6 µM]
CC1(C(=O)NCc2cccnc2)CCc2cnc(NCc3ccccc3)nc21 (stereo not drawn) | ? | 1 | 32µM* | -7%[87.6 µM]
O=C(c1ccc2nc(-c3ccc(F)cc3)cn2c1)N1CCC(F)CC1 | 85% | -4 | 28µM* | -7%
NC(=O)N1CCC(CC(=O)N2CCC([C@H]3c4ncc(Br)cc4CCc4cc(Cl)cc(Br)c43)CC2)CC1 | ? | . | . | -19%
CCc1ccc(CNC(=O)c2cc3c(N4CCSCC4)nc(C)cn3n2)cc1 | -24% | 6 | 32µM* | 1%
CCOc1ccccc1NC(=O)c1ncoc1-c1ccc(OC)c(OC)c1 | . | . | i | .
CCOC(=O)C(Cc1ccc(Cl)c(N2CCN(C(=O)OC(C)(C)C)CC2)c1)OC (stereo not drawn) | . | 15 | . | .
Cc1nc(CN2C[C@H](C(=O)Nc3ccccc3)C[C@@H]2c2ccc(F)cc2)cs1 | -14%[87.6 µM] | -4 | 35µM* | -13%[87.6 µM]
COc1ccc(C(=O)N2C[C@@H]3C[C@H](C2)c2ccc(NS(=O)(=O)c4cccc(C(F)(F)F)c4)c(=O)n2C3)cc1 | -1% | 3 | i | -15%
Cc1ccc(CN2CCC3(CC2)CN(c2ncccn2)CC3CO)cc1C (stereo not drawn) | 5% | 6 | 25µM* | 5%
Cc1ccc2nc(C)cc(C(=O)N3CCC(c4cc(CC(=O)O)[nH]n4)CC3)c2c1 | -13% | 1 | i | 5%
N#Cc1cccc(CN2CCC3(CC2)CN(c2ncccn2)CC3CO)c1 (stereo not drawn) | -6% | 18 | 28µM* | -6%
COC(=O)c1cccc(NC(=O)CSc2nc(=O)[nH]nc2C)c1 | . | . | i | .
SMILES | SNCA expr inhib | IP6K1 inhibitor | KDM5B inh | HEK293 viab
Cc1noc2c(-c3cccc(O)c3)cc(-c3cccs3)nc12 | -11%[87.6 µM] | -20 | 13µM* | -8%[87.6 µM]
CN(C)C(=O)c1cc(Br)cn2ccnc12 | 17%[87.6 µM] | -6 | 35µM* | 3%[87.6 µM]
O=C(Nc1cccc(F)c1)C1(CCO)CCN(c2ncccn2)C1 (stereo not drawn) | 10% | -5 | 28µM* | -2%
Cc1ccc2c(c1)OC(c1ccc3c(c1)OCCO3)CC2=O (stereo not drawn) | . | . | i | .
CN(C)S(=O)(=O)N1CCC(Oc2ccc(C(=O)N3C[C@H]4CC[C@H]3C4)cc2)CC1 | . | . | i | .
CCc1noc(-c2cccn3c(CNC(=O)Cc4ccc(F)cc4)nnc23)n1 | -10% | 24 | 28µM* | 2%
COc1ccccc1-c1nc(-c2nnn3c2COC(c2ccc(C)cc2)C3)no1 (stereo not drawn) | 2% | -6 | 13µM* | -1%

High-throughput results: PubChem, National Center for Advancing Translational Sciences (NCATS)
